Screening results: PubChem, The Scripps Research Institute Molecular Screening Center
Rows were chosen to be rich in hits. Some 2.5% of all compounds tested hit in one or more screens of this group.
UHRF1 binding – UHRF1 methyl-DNA binding inhibition; Q96T88; UHRF1 binding to methylated oligo, TR-FRET; inhibition, % at 4.4 µM; 0.75% of 370,000 active;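 also: UHRF1 SRA domain binding a hemimethylated CpG hairpin DNA probe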
Target sequence (Q96T88 whole entry, looked up, the tested form may be a part): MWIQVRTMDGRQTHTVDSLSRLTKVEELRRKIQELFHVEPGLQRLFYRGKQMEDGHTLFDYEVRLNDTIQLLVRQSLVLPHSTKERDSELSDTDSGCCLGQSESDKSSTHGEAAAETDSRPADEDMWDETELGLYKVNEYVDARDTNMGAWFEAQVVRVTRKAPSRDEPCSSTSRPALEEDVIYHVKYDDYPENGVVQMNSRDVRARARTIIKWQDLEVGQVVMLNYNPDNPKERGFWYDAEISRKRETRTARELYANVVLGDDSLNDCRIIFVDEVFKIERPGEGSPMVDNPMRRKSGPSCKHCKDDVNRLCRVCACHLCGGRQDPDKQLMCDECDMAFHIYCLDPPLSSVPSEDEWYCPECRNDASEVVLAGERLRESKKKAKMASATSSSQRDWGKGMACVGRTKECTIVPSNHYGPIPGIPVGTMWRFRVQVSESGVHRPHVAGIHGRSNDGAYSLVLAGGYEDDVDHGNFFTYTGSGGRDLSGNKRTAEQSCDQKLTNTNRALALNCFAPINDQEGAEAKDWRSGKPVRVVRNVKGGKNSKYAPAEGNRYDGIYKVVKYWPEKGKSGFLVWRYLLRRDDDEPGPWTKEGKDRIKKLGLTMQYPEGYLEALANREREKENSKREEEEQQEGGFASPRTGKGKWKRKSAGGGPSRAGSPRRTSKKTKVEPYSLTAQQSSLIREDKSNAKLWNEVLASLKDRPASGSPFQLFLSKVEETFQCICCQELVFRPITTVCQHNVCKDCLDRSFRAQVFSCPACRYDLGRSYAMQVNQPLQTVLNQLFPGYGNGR
MBD2 inh – MBD2-methylated oligo binding inhibition | Q9UBB5 | TR-FRET, MBD2 binding to methylated oligonucleotide | inhibition, % at 4.4 µM | 0.31% of 370,000 active | AID 686964; in the data active = inhibition above about 13%
LEDGF integ inh – blocks HIV-1 LEDGF/p75-dependent DNA integration | TR-FRET IN-LEDGF/p75 DNA integration, Eu/Cy5 | inhibition, % at 3.7 µM | AID 743269 | 0.64% of 370,000 active;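 active = inhibition above the screen-wide mean plus 3 SD, cut at about 13% in these data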;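 also: signal is the Cy5 over europium emission ratio at 671 and 618 nm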
PRMT1 FP inh – PRMT1 (human) inhibition, primary screen; Q99873; inhibition, % at 2.79 µM; 1.3% of 370,000 active; AID 652257; recombinant PRMT1, activity-based probe fluorescence polarization;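 active = inhibition above about 21% made by adding two undisclosed values, limit read from the data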
UHRF1 ctr MBD2 – counter-screen for MBD2 inhibitors: human UHRF1 methylated DNA binding inhibitors. shares compounds with MBD2 inh. UHRF1 binding to methylated oligonucleotide, TR-FRET. 25% of 1,000 active. inhibition, % at 4.4 µM;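 also: UHRF1 SRA domain binding a labeled hemimethylated CpG hairpin DNA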
MBD2 DBD conf – MBD2-DBD methyl-DNA binding inhibition, TR-FRET confirmation; shares compounds with MBD2 inh; TR-FRET MBD2-DBD binding to methylated oligonucleotide; inhibition, % at 4.4 µM; 26% of 1,000 active; AID 720531; in the data active = inhibition above about 14%
Hits are given with their value. Rule as the data show it, unless noted: active = inhibition above about 21%; inactive = the rest.

Results for CCOC(=O)C1=NN(C(C)=O)C2(CC(=O)N(c3cccc(C)c3)C2=O)C1 (configuration not stated) ?
UHRF1 binding: inactive; MBD2 inh: 19; LEDGF integ inh: inactive; PRMT1 FP inh: inactive; UHRF1 ctr MBD2: inactive; MBD2 DBD conf: inactive

Results for CC(=O)c1ccccc1C(=O)NCc1cccnc1 ?
UHRF1 binding: inactive; MBD2 inh: inactive; LEDGF integ inh: inactive; PRMT1 FP inh: inactive

How did O=Cc1ccc(N2CCN(S(=O)(=O)c3ccc4c(c3)CC(=O)N4)CC2)cc1 do in these assays?
UHRF1 binding: inactive; MBD2 inh: 15; LEDGF integ inh: 24; PRMT1 FP inh: inactive; UHRF1 ctr MBD2: inactive; MBD2 DBD conf: inactive

Results for CCOC(=O)c1c(NC(=O)c2ccco2)sc2c1CCCC2 ?
UHRF1 binding: inactive; MBD2 inh: inactive; LEDGF integ inh: inactive; PRMT1 FP inh: inactive

Results for CS(=O)(=O)c1ccc(C2=C(c3ccccc3)C(=O)OC2)cc1 ?
UHRF1 binding: 34; MBD2 inh: 33; LEDGF integ inh: inactive; PRMT1 FP inh: inactive; UHRF1 ctr MBD2: 46; MBD2 DBD conf: 45

Results for Cc1c[n+]([O-])n(-c2ccc(C(=O)O)cc2)n1 ?
UHRF1 binding: inactive; MBD2 inh: 15; LEDGF integ inh: inactive; PRMT1 FP inh: inactive; UHRF1 ctr MBD2: inactive; MBD2 DBD conf: inactive

What do the screens show for `Cn1c(C(=O)N2CCOCC2)cc2c(=O)n3ccccc3nc21`?
UHRF1 binding: inactive; MBD2 inh: inactive; LEDGF integ inh: inactive; PRMT1 FP inh: inactive

What do the screens show for `O=C(c1cc(COc2ccc(F)cc2F)on1)N1CCCC(c2ccccc2)C1` (configuration not stated)?
UHRF1 binding: 25; MBD2 inh: 15; LEDGF integ inh: inactive; PRMT1 FP inh: inactive; UHRF1 ctr MBD2: inactive; MBD2 DBD conf: inactive

How did Cc1cc(C)n2nc(-c3ccc(F)cc3)cc2n1 do in these assays?
UHRF1 binding: inactive; MBD2 inh: 28; LEDGF integ inh: inactive; PRMT1 FP inh: inactive; UHRF1 ctr MBD2: inactive; MBD2 DBD conf: inactive

How did COc1ccccc1C1CC(c2cccs2)=NN1C(=O)CCC(=O)O (configuration not stated) do in these assays?
UHRF1 binding: inactive; MBD2 inh: inactive; LEDGF integ inh: inactive; PRMT1 FP inh: inactive

Results for C/C(=N/NC(=O)c1ccco1)c1ccc(NC(=O)c2ccc(F)cc2)cc1 ?
UHRF1 binding: inactive; MBD2 inh: 14; LEDGF integ inh: inactive; PRMT1 FP inh: inactive; UHRF1 ctr MBD2: inactive; MBD2 DBD conf: inactive

Results for Cc1ccc(NC(=O)CN(C)C(=O)CNC(=O)c2sc3ccccc3c2Cl)cc1 ?
UHRF1 binding: inactive; MBD2 inh: 50; LEDGF integ inh: inactive; PRMT1 FP inh: inactive; UHRF1 ctr MBD2: inactive; MBD2 DBD conf: inactive

Results for COc1ccc(-c2cc(C(=O)N/N=C/c3cc(OC)c(OC)cc3OC)c3ccccc3n2)cc1 ?
UHRF1 binding: inactive; MBD2 inh: inactive; LEDGF integ inh: inactive; PRMT1 FP inh: inactive

What do the screens show for `Cc1ccc(-n2nc3c(c2NC(=O)c2cccs2)CS(=O)(=O)C3)c(C)c1`?
UHRF1 binding: inactive; MBD2 inh: 15.2; LEDGF integ inh: inactive; PRMT1 FP inh: inactive; UHRF1 ctr MBD2: inactive; MBD2 DBD conf: inactive

What do the screens show for `CC(C)C[C@H](NC(C)(C)C(=O)NC1CCCCC1)C(=O)NCC(c1ccccc1)c1ccccc1`?
UHRF1 binding: inactive; MBD2 inh: 21; LEDGF integ inh: inactive; PRMT1 FP inh: inactive; UHRF1 ctr MBD2: inactive; MBD2 DBD conf: inactive

Results for Cn1c(=O)[nH]c2c(Br)nccc21 ?
UHRF1 binding: inactive; MBD2 inh: inactive; LEDGF integ inh: inactive; PRMT1 FP inh: inactive

Results for CN(C)CCNC(=O)c1ccccc1 ?
UHRF1 binding: inactive; MBD2 inh: inactive; LEDGF integ inh: inactive; PRMT1 FP inh: inactive

What do the screens show for `O=C(OCc1cc(=O)n2c(n1)sc1ccccc12)c1cccc(O)c1`?
UHRF1 binding: inactive; MBD2 inh: 13.4; LEDGF integ inh: inactive; PRMT1 FP inh: inactive; UHRF1 ctr MBD2: 21.0; MBD2 DBD conf: 17.9

What do the screens show for `Cc1ccc(C)c(C(=O)OCC(=O)Nc2cccc(S(=O)(=O)NC3=NCCCCC3)c2)c1`?
UHRF1 binding: inactive; MBD2 inh: 16.6; LEDGF integ inh: inactive; PRMT1 FP inh: inactive; UHRF1 ctr MBD2: inactive; MBD2 DBD conf: inactive

What do the screens show for `O=C1CCC[C@H]2C[C@H](NCc3cccs3)CC[C@]23CCCN13`?
UHRF1 binding: inactive; MBD2 inh: inactive; LEDGF integ inh: inactive; PRMT1 FP inh: inactive

How did COc1ccc(OC)c(NC(=O)COC(=O)c2cc3c(s2)CCC3)c1 do in these assays?
UHRF1 binding: 47; MBD2 inh: 19; LEDGF integ inh: inactive; PRMT1 FP inh: inactive; UHRF1 ctr MBD2: 40; MBD2 DBD conf: 35

How did CCN1C(=O)CC(N2CCC(C(=O)N3CCOCC3)CC2)C1=O (configuration not stated) do in these assays?
UHRF1 binding: 23; MBD2 inh: 15; LEDGF integ inh: inactive; PRMT1 FP inh: inactive; UHRF1 ctr MBD2: inactive; MBD2 DBD conf: inactive

Results for CCN(CC)CCCNc1nc2cc(OC)c(OC)cc2c2nc(-c3cccnc3)nn12 ?
UHRF1 binding: 68.2; MBD2 inh: 69.1; LEDGF integ inh: inactive; PRMT1 FP inh: inactive; UHRF1 ctr MBD2: 81.2; MBD2 DBD conf: 77.9

Results for CCCCNc1ccc2c(c1)OC[C@@H](CC(C)C)NS2(=O)=O ?
UHRF1 binding: inactive; MBD2 inh: inactive; LEDGF integ inh: inactive; PRMT1 FP inh: inactive

How did O=C(Nc1ccc(F)cc1Cl)c1ccc2c(=O)n3c(nc2c1)CCC3 do in these assays?
UHRF1 binding: inactive; MBD2 inh: inactive; LEDGF integ inh: inactive; PRMT1 FP inh: inactive

How did CCCNC(=O)C1(C)CCCN(C(=O)c2cc(C(C)(C)C)nn2C)C1 (configuration not stated) do in these assays?
UHRF1 binding: inactive; MBD2 inh: inactive; LEDGF integ inh: inactive; PRMT1 FP inh: inactive

How did CC(=O)c1cccc(NC(=O)/C(=C\c2ccco2)NC(=O)c2cccs2)c1 do in these assays?
UHRF1 binding: inactive; MBD2 inh: inactive; LEDGF integ inh: inactive; PRMT1 FP inh: inactive

What do the screens show for `CCN(CC)CCCNc1nc2cc(OC)c(OC)cc2c2nc(-c3ccccc3)nn12`?
UHRF1 binding: 35.3; MBD2 inh: 34.9; LEDGF integ inh: inactive; PRMT1 FP inh: inactive; UHRF1 ctr MBD2: 56.1; MBD2 DBD conf: 57.0

How did CN(CC(=O)Nc1c(Cl)cccc1Cl)C(=O)c1n[nH]c2ccccc12 do in these assays?
UHRF1 binding: inactive; MBD2 inh: inactive; LEDGF integ inh: inactive; PRMT1 FP inh: inactive

What do the screens show for `CCCn1nnc(NC(=O)COc2ccc(Cl)cc2)n1`?
UHRF1 binding: 23; MBD2 inh: 14; LEDGF integ inh: inactive; PRMT1 FP inh: inactive; UHRF1 ctr MBD2: inactive; MBD2 DBD conf: inactive

How did COc1cccc(-c2nc3nc(C)cc(C)n3c2NCc2ccccc2)c1 do in these assays?
UHRF1 binding: inactive; MBD2 inh: inactive; LEDGF integ inh: inactive; PRMT1 FP inh: inactive
